The results in this text go back to PubChem BioAssay (NCI).

The panel holds about 83,000 compounds, 20% with a hit somewhere; the sample as a whole holds those more often.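 Single-concentration screen, 48 h exposure, 96-well plates. Endpoint: percent growth. Below 10 = active.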 A number with no mark means an inactive call. Active and inactive are the calls of the source.

Common to all, as to test: NCI-60 one-dose screen, 48 h (100 = growth as untreated, 0 = no growth, -100 = all killed)
The test system of one test is HCT-15 colon. The conditions noted are these: 10 µM unless noted.
The test system of another test is HT29 colon. The conditions noted are these: 10 µM unless noted.
In another test the test system is SNB-75 CNS. To be noted: 10 µM unless noted.
Another test relates to SNB-19 CNS. To be noted: 10 µM unless noted.
The next test deals with U251 CNS. The conditions noted are these: 10 µM unless noted.
Another test deals with PC-3 prostate. To be noted: 10 µM unless noted.
A further test concerns SK-MEL-5 melanoma. The conditions noted are these: 10 µM unless noted.
Another test deals with SK-MEL-28 melanoma. The conditions noted are these: 10 µM unless noted.
A further test relates to LOX IMVI melanoma. The conditions noted are these: 10 µM.
The test system of another test is UACC-62 melanoma. To be noted: 10 µM unless noted.

`Nc1cc2c(cc1Cl)C(=O)c1ccccc1C2=O`: the growth in the test on HCT-15 colon is 70.6%; with HT29 colon, 83.8%; in the test on SNB-75 CNS it was 30.9%; in the test with SNB-19 CNS, 36.2%; in the test with U251 CNS, -34.1% (active); with PC-3 prostate, 72.5%. Moreover, the growth was 91.9% in the test with SK-MEL-5 melanoma and 101% with SK-MEL-28 melanoma.
Regarding `Cc1[nH]nc(C(N)=O)c1[N+](=O)[O-]`, the growth with HCT-15 colon was 95.2%; with HT29 colon it was 108%; in the test on SNB-75 CNS, 99.6%; with SNB-19 CNS it was 93.2%; in the test on U251 CNS, 103%; in the test on PC-3 prostate it was 100%. The figures for the growth with SK-MEL-5 melanoma, in the test on LOX IMVI melanoma and in the test on SK-MEL-28 melanoma were 91.2%, 97.2% and 93.2%, respectively.
Turning to `NCC(O)C(O)C(O)C(O)CO` (configuration not stated), the growth with HCT-15 colon was 106%; in the test with HT29 colon it was 95.9%; with SNB-75 CNS, 91.8%; in the test with SNB-19 CNS, 104%; with U251 CNS, 90.5%; in the test with PC-3 prostate it was 81.4%. Also, the figures for the growth with SK-MEL-5 melanoma and in the test with SK-MEL-28 melanoma were 101% and 108%, respectively.
Consider `Cc1cc(Cc2ccccc2)c(O)c(Cc2ccccc2)c1`, for which the growth is 89.8% with HCT-15 colon; 104% with HT29 colon; 75.5% in the test with SNB-75 CNS; 102% in the test with SNB-19 CNS; 86.5% in the test on U251 CNS; 88.3% in the test with PC-3 prostate. The growth was 71.4% in the test on UACC-62 melanoma, 80.7% in the test with LOX IMVI melanoma and 106% in the test with SK-MEL-28 melanoma.
Turning to `Nc1ccc(F)c(Cl)c1F`, the growth was 111% in the test with HCT-15 colon; 108% with HT29 colon; 89.3% in the test with SNB-75 CNS; 110% in the test on SNB-19 CNS; 116% with U251 CNS; 84.1% in the test on PC-3 prostate. Moreover, the growth is 103% with UACC-62 melanoma, 95.3% with LOX IMVI melanoma and 109% in the test on SK-MEL-28 melanoma.
As for `C=CC(=O)OC1CCC(C(C)(C)CC)CC1` (configuration not stated), the growth is 98.2% in the test with HCT-15 colon; 112% in the test with HT29 colon; 95.4% with SNB-75 CNS; 109% with SNB-19 CNS; 116% with U251 CNS; 104% in the test with PC-3 prostate. Further, the results for the growth in the test with SK-MEL-5 melanoma, in the test with LOX IMVI melanoma and in the test on SK-MEL-28 melanoma were 104%, 101% and 110%, respectively.
`Nc1nc(N)nc(N2CCCCC2)n1`: the growth in the test with HCT-15 colon is 107%; in the test on HT29 colon, 98.2%; in the test on SNB-75 CNS, 118%; with SNB-19 CNS it was 115%; in the test on U251 CNS, 101%; with PC-3 prostate it was 99.5%. Further, the growth in the test on SK-MEL-5 melanoma is 100%; in the test with LOX IMVI melanoma, 104%; with SK-MEL-28 melanoma, 114%.
For the molecule `COc1cc(-c2ccc(NC(=O)CC(C)=O)c(OC)c2)ccc1NC(=O)CC(C)=O`, the growth in the test on HCT-15 colon was 96.7%; in the test with HT29 colon, 107%; with SNB-75 CNS it was 82.2%; with SNB-19 CNS, 101%; in the test on U251 CNS, 89.6%; in the test on PC-3 prostate, 95.1%. In addition, the growth with UACC-62 melanoma is 102%; in the test on LOX IMVI melanoma it was 96.7%; in the test on SK-MEL-28 melanoma it was 111%.
Regarding `O=C(Nc1c(Cl)cc(Cl)cc1Cl)ON=C1CCCCC1`, the growth in the test on HCT-15 colon is 102%; in the test on HT29 colon, 104%; in the test on SNB-75 CNS, 94.4%; with SNB-19 CNS it was 108%; with U251 CNS, 104%; in the test on PC-3 prostate it was 114%. Besides, the figures for the growth in the test with SK-MEL-5 melanoma and in the test on SK-MEL-28 melanoma were 101% and 106%, respectively.
Regarding `CC(C)NC(=O)OCc1c(COC(=O)NC(C)C)c(-c2ccc(Cl)cc2)n2c1CCC2`, the growth in the test on HCT-15 colon was 58.4%; with HT29 colon, 56%; with SNB-75 CNS it was 34.1%; with SNB-19 CNS it was 57.9%; in the test on U251 CNS, 49%; in the test on PC-3 prostate it was 68.2%. Also, the growth with SK-MEL-5 melanoma is 68.1%; in the test with LOX IMVI melanoma it was 30.5%; in the test on SK-MEL-28 melanoma, 84.7%.
On to `O=C(Nc1cccc(Cl)c1)c1ccc(Cl)cc1Cl`, for which the growth in the test with HCT-15 colon was 96.3%; in the test with HT29 colon it was 86.5%; with SNB-75 CNS it was 84.7%; in the test with SNB-19 CNS, 96.9%; with U251 CNS, 90.7%; in the test with PC-3 prostate it was 82.2%. Also, the growth in the test with SK-MEL-5 melanoma is 96.1%; in the test on LOX IMVI melanoma it was 98.5%; in the test with SK-MEL-28 melanoma it was 101%.
For the molecule `CCOC(=O)CNC`, the growth is 99.1% in the test on HCT-15 colon; 117% in the test on HT29 colon; 83.4% in the test with SNB-75 CNS; 100% in the test with SNB-19 CNS; 89.4% in the test on U251 CNS; 93.9% in the test on PC-3 prostate. Also, the growth is 101% with SK-MEL-5 melanoma, 95.6% in the test with LOX IMVI melanoma and 105% with SK-MEL-28 melanoma.
As for `C/C(=N\Nc1ccc([N+](=O)[O-])cc1[N+](=O)[O-])c1ccc(Br)cc1`, the growth in the test on HCT-15 colon is 97.5%; in the test on HT29 colon it was 92.2%; with SNB-75 CNS, 104%; in the test on SNB-19 CNS, 97.8%; in the test with U251 CNS it was 92.2%; in the test on PC-3 prostate, 91.2%. Besides, the growth was 100% in the test with SK-MEL-5 melanoma, 95.8% with LOX IMVI melanoma and 107% in the test on SK-MEL-28 melanoma.
As to `C=C1SC(=Nc2c(C)cccc2C)N(c2nc(Cl)nc(Cl)n2)C12CCCCC2`, the growth with HCT-15 colon was 109%; in the test on HT29 colon it was 108%; in the test with SNB-75 CNS, 96.7%; with SNB-19 CNS it was 108%; with U251 CNS, 102%; in the test on PC-3 prostate it was 99.3%. For the same molecule, the results for the growth in the test on SK-MEL-5 melanoma, with LOX IMVI melanoma and with SK-MEL-28 melanoma were 84.2%, 104% and 104%, respectively.
In the case of `O=[N+]([O-])c1ccc2[nH]c(=S)n(/C=C(/c3ccc(Cl)cc3Cl)S(=O)(=O)Cc3ccc(Cl)cc3Cl)c2c1`, the growth in the test with HCT-15 colon is 101%; in the test on HT29 colon, 98.9%; with SNB-75 CNS, 108%; in the test on SNB-19 CNS, 102%; in the test with U251 CNS, 98.1%; in the test with PC-3 prostate, 94.7%. The growth was 101% with UACC-62 melanoma, 98.6% with LOX IMVI melanoma and 110% with SK-MEL-28 melanoma.
